Measured values: the supplement of paper PMC6279402
± gives the standard deviation of the averaged measurements.

Tested on: A549
Assay: relative viability (normalised to negative control = 1, bortezomib = 0) (fraction); higher = less cytotoxic
Details: inflammatory serum-free RHB-A with cytokines + LPS, 5 d + 24 h CellTiter-Blue
Method: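 A549 KRAS-mutant NSCLC cells, pre-treated 5 µM GSK126 or vehicle (DMSO), were seeded at 250 cells/well in 384-well plates in serum-free RHB-A medium with inflammatory cytokines/LPS and treated with Selleck kinase inhibitor and NCI oncology compounds at 30 or 300 nM in triplicate, refreshed at 48 h. Viability was read by CellTiter-Blue after 5 d plus 24 h and normalised per plate with cellHTS2 (mean of bortezomib positive control = 0, mean of negative control = 1).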

[1] = compound 30 nM, GSK126 pretreatment: 5 uM GSK126
[2] = compound 30 nM, GSK126 pretreatment: none (vehicle)
[3] = compound 300 nM, GSK126 pretreatment: 5 uM GSK126
[4] = compound 300 nM, GSK126 pretreatment: none (vehicle)

Row | SMILES | relative viability [1] | relative viability [2] | relative viability [3] | relative viability [4]
1 | CCOc1ccn(-c2ccc(F)cc2)c(=O)c1C(=O)Nc1ccc(Oc2ccnc(N)c2Cl)c(F)c1 | 0.905 ± 0.21 | 0.914 ± 0.17 | 0.977 ± 0.21 | 1.08 ± 0.16
2 | COc1cc2c(Oc3ccc4[nH]c(C)cc4c3F)ncnc2cc1OCCCN1CCCC1 [Cediranib(AZD2171)] | 0.943 ± 0.053 | 0.968 ± 0.019 | 0.981 ± 0.11 | 0.996 ± 0.051
3 | CCS(=O)(=O)c1cccc(-c2cc(C(=O)NC3CCN(C)CC3)c(C)c3[nH]c4ncc(C)cc4c23)c1 | 0.702 ± 0.12 | 0.72 ± 0.058 | 0.553 ± 0.083 | 0.485 ± 0.031
4 | COc1cc(Nc2ncc(F)c(Nc3ccc4c(n3)NC(=O)C(C)(C)O4)n2)cc(OC)c1OC [R406(free base); R406] | 0.92 ± 0.13 | 0.896 ± 0.067 | 1.23 ± 0.096 | 1.22 ± 0.087
5 | Nc1nc(Cl)nc2c1ncn2[C@@H]1O[C@H](CO)[C@@H](O)[C@@H]1F [Clofarabine] | 0.74 ± 0.12 | 0.693 ± 0.026 | 0.28 ± 0.047 | 0.256 ± 0.027
6 | O=NN(CCCl)C(=O)NCCCl [Carmustine] | 0.852 ± 0.1 | 0.858 ± 0.13 | 0.894 ± 0.046 | 0.955 ± 0.072
7 | N#CC1(c2ccc(NC(=O)c3cccnc3NCc3ccncc3)cc2)CCCC1 [Apatinib (YN968D1)] | 0.83 ± 0.072 | 0.853 ± 0.054 | 0.936 ± 0.085 | 0.9943 ± 0.005
8 | Nc1nccc(Oc2ccc(NC(=O)c3c[nH]cc(-c4ccc(F)cc4)c3=O)cc2F)c1Cl | 0.87 ± 0.13 | 0.882 ± 0.16 | 1.14 ± 0.15 | 1.12 ± 0.18
9 | O=C(Cc1ccc(-c2ccc(OCCN3CCOCC3)cc2)cn1)NCc1ccccc1 | 0.319 ± 0.065 | 0.211 ± 0.026 | 0.388 ± 0.049 | 0.248 ± 0.05
10 | CC[C@@H]1C(=O)N(C)c2cnc(Nc3ccc(C(=O)NC4CCN(C)CC4)cc3OC)nc2N1C1CCCC1 | 0.451 ± 0.03 | 0.362 ± 0.021 | 0.212 ± 0.04 | 0.215 ± 0.02
